The list is not random: actives were taken first. Their share in the collection is about 0.3%.
NPYLR7 agonist – agonists of mosquito NPYLR7 receptor, primary screen, cell-based, Aedes aegypti, calcium fluorescence, mosquito biting behavior; HEK293T NPYLR7/Galpha15, GCaMP6s calcium fluorescence; activation, % at 10 µM; 0.15% of 270,000 active; Aedes aegypti neuropeptide Y-like receptor 7 (NPYLR7); in the data active = activation above about 40%;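 also: 0% = vehicle and 100% = reference agonist at the receptor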
mcGAS lum – cyclic GMP-AMP synthase inhibitors, mouse, primary biochemical chemiluminescence | 0.15% of 160,000 active | Q8C6L5 | inhibition, % at 12.5 µM | recombinant cGAS, Kinase-Glo ATP depletion luminescence;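 also: 0% = negative control wells and 100% = reference inhibitor with no enzyme activity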
Target sequence (Q8C6L5 whole entry, looked up): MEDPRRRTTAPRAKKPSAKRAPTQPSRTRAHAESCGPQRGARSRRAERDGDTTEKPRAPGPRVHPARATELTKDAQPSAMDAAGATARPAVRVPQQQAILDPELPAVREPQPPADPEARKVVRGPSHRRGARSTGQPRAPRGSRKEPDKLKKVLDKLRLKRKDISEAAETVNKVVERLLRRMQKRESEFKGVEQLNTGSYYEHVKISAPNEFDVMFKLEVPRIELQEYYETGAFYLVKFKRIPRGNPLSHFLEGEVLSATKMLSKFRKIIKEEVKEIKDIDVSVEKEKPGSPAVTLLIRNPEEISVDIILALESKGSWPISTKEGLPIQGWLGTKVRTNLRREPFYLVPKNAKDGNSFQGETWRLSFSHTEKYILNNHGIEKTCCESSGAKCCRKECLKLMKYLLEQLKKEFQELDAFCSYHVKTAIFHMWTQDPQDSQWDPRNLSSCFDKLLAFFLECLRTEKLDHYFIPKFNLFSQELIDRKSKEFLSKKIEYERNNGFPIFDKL
hcGAS inh – Primary biochemical luminescence assay for human cyclic GMP-AMP synthase inhibitors. recombinant h-cGAS, ATP depletion, Kinase-Glo luminescence. inhibition, % at 12.5 µM. 0.081% of 290,000 active. AID 1259398, 2018;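 also: 0% = vehicle reaction and 100% = reaction without DNA for no activity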
* hit, by the source's call; x = no result shown; + = active, no number; ! = a repeat was not active. Rule as the data show it, unless noted: active = inhibition above about 40%; inactive = the rest.

SMILES | NPYLR7 agonist | mcGAS lum | hcGAS inh
CCCCN(CC(=O)N1c2ccccc2-n2cccc2C1c1cccc(C)c1)C(=O)Nc1ccccc1C(F)(F)F (stereo unspecified) | -3.1 | -5.6 | -16.1
CCCN(CCC)c1nc(OC)nc(-n2nnc(C(C)=O)c2C)n1 | -5.1 | x | -6.9
O=C1c2cccc3c(NCC(O)CCl)ccc(c23)C(=O)N1c1ccccc1 (stereo unspecified) | 94.2*! | -4.1 | -4.7
O=C(O)c1cc(O)c2c(O)c3c(O[C@H]4O[C@H](CO)[C@@H](O)[C@H](O)[C@H]4O)cccc3c(-c3c4cc(C(=O)O)cc(O)c4c(O)c4c(O[C@H]5O[C@H](CO)[C@@H](O)[C@H](O)[C@H]5O)cccc34)c2c1 | -17.2 | x | 42.4*!
Cc1cc(C)c2c(c1)OC/C(=C\c1csnn1)C2=O | -3.8 | 44.8* | -0.9
CN(Cc1nc(-c2ccncc2)no1)C(=O)[C@H]1CCCO1 | -0.4 | x | -8.1
CON(C)C(=O)c1ccc(C)c(NC(C)=O)c1 | 13.1 | x | 0.2
CC(C)C(=O)N1CCN(C(=O)c2cn(C(C)C)cc3c(=O)n(-c4ccccc4)nc2-3)CC1 | 0.9 | -7.6 | -4.5
Nc1nc(Cl)nc2c1ncn2[C@@H]1O[C@H](CO)[C@@H](O)[C@H]1O | 76.1* | x | 1.1
COc1cc(/C=C2\SC(=S)N(C(CC(=O)O)C(=O)O)C2=O)ccc1O (stereo unspecified) | 67.7* | 4.2 | -5.6
O=C(NCc1cccc(C(F)(F)F)c1)c1csc(CSc2nnc(-c3ccncc3)n2-c2cccc(C(F)(F)F)c2)n1 | -8.4 | 0.9 | -1.0
COC(=O)CCC(=O)NNC(=O)c1ccccc1I | -9.6 | -3.2 | 3.3
O=C(CN(C(=O)C1CCCCC1)C1CC1)N(CCc1c[nH]c2ccccc12)Cc1ccc(C(F)(F)F)cc1 | 20.5 | -5.2 | -5.6
Cc1cc(C)cc(-c2nc3cc(C)ccn3c2NC(=O)CCl)c1 | -10.4 | 42.3* | -6.2
COc1ccc(C2=NN(C(=O)CN3CCOCC3)C(c3nc4ccccc4[nH]3)C2)cc1 (stereo unspecified) | 51.6* | 0.8 | 7.6
CCCc1[nH]n(-c2ccc(Cl)cc2)c(=O)c1/C=C1\NC(=O)N(Cc2cccc(C)c2)C1=O | 8.6 | -6.7 | -4.5
Nc1nc(Cl)nc2c1ncn2[C@@H]1O[C@H](CO)[C@H](O)C1O (stereo partly specified) | 97.1* | -3.2 | -2.1
O=c1ccc(C(F)(F)F)cn1Cc1nc(-c2ccccc2)no1 | 1.8 | x | -5.7
C/C(Cl)=C/Cc1c(C)[nH]c2c(C)cccc2c1=O | -0.9 | x | -6.4
CCOC(=O)CN1C(=O)SC(=Cc2ccc(Br)o2)C1=O | -1.6 | -4.5 | -7.6
c1cc2nc(NCCCN3CCOCC3)ccn2n1 | 3.2 | x | -13.1
COC(=O)c1ccccc1NC(=S)NC(c1ccc(SC)cc1)c1cccc(Cl)c1Cl (stereo unspecified) | -6.8 | -5.3 | -9.5
O=c1nc2n3ccc(-c4ccncc4)cc3ncc-2s1 | 55.1* | -2.2 | -2.1
CCN1C(=Cc2cc(C)[n+](CC3CCCO3)c(C)c2)Sc2ccccc21 (stereo unspecified) | 123.0* | -4.1 | -1.0
O=C1NC(=S)S/C1=C\c1ccc(-c2ccccc2C(=O)O)o1 | 14.9 | 82.7* | 65.6*
SMILES | NPYLR7 agonist | mcGAS lum | hcGAS inh
O=C1NC2(CCSCC2)C(=O)N1Cc1c(F)cccc1Cl | 3.7 | -15.5 | -8.0
CNC(=O)CSCc1noc(-c2ccccc2Cl)n1 | 6.6 | x | -8.2
O=C1c2ccccc2C(=O)C1c1nccc2ccccc12 | 0.1 | x | -5.0
O=[N+]([O-])c1cc(S(=O)(=O)Nc2cc(Cl)ccc2F)ccc1F | 40.2* | x | -2.5
Cc1cc2c(c(-c3ccc4c(cnn4C)c3)c1)OC(CN)C2 (stereo unspecified) | 76.1* | x | -3.9
O=C1c2cccc3c(Nc4ccccc4)ccc(c23)C(=O)N1c1ccccc1 | 53.3* | -5.1 | -4.6
CCCC1CCc2nc(NS(=O)(=O)c3cnn(C)c3)sc2C1 (stereo unspecified) | 4.0 | -18.0 | -10.1
Cc1cc(O)c(C=O)c(O)c1C(=O)O | -12.5 | x | 55.7*
COc1cccc(NC(=O)C(C)OC(=O)c2ccc(OC)cc2F)c1 (stereo unspecified) | -4.7 | x | -4.9
COc1ccc(OC)c(CCNc2nc3cnc(-c4cc(OC)c(OC)c(OC)c4)cc3n2C)c1 | 70.0* | -6.8 | -4.7
CC(NC(=O)CN1CCN(Cc2ccc(Br)s2)CC1)c1ccccc1 (stereo unspecified) | -0.3 | -5.4 | -4.9
CCc1c(C)nc2c(-c3ccccc3)c(C)[nH]n2c1=O | -2.4 | x | 5.6
CSc1ccccc1NC(=O)c1cccc2cccnc12 | 5.9 | x | 0.9
Cn1c(C(C#N)(CC(=O)N2CCCCC2)CC(=O)N2CCCCC2)nc2ccccc21 | -3.6 | -0.5 | 2.4
O=C1c2cccc3c(C#Cc4ccccc4)ccc(c23)C(=O)N1c1ccccc1 | 5.2 | x | -7.7
O=C(Nc1ccc(NC2CCCCC2)cc1)c1nccc2ccccc12 | 1.2 | x | -4.4
COc1ccc(C2SCC(=O)N2CC(=O)NCc2ccccn2)cc1 (stereo unspecified) | 0.0 | -5.3 | -2.6
O=C1/C(=C/c2ccco2)Oc2c1ccc(O)c2CN1CCN(CCO)CC1 | 56.4 | -8.5 | -1.0
CCCCN(CC(=O)Nc1cc(-c2ccccc2)nn1-c1ccccc1Cl)C(=O)C(CC)c1ccccc1 (stereo unspecified) | 1.9 | -4.9 | -5.0
O=C(C1CCN(C(=O)[C@@H]2CCCN2C(=O)C2CCN(c3nccc(C(F)(F)F)n3)CC2)CC1)N1CCOCC1 | 11.5 | -7.1 | -4.2
O=C(NCCc1cc(F)cc(F)c1)c1ccc(-c2cccs2)[nH]c1=O | -2.7 | x | 1.2
Cc1c(C(C)NCc2cccn2-c2cccnc2)cnn1-c1ccccc1 (stereo unspecified) | 4.0 | x | -0.8
OC[C@H]1O[C@@H](n2cnc3c(NC4CCCC4)nc(Cl)nc32)[C@@H](O)C1O (stereo partly specified) | 12.6 | x | -3.0
S=c1[nH]nc(-c2cccs2)o1 | -1.6 | x | 1.8
CCN(CC)S(=O)(=O)c1ccc(OC)c(N2CCN(C(=O)C(Cl)Cl)CC2)c1 | 3.6 | -4.5 | 0.0
SMILES | NPYLR7 agonist | mcGAS lum | hcGAS inh
Cc1cc(O)c(CN2CCN(CCO)CC2)c2c1C(=O)/C(=C/c1ccccc1)O2 | 16.0 | -5.9 | -4.8
N#CC1C(=N)Oc2cc(O)ccc2C1c1cccs1 (stereo unspecified) | 11.0 | -0.6 | -4.4
COc1ccccc1C(=O)Nc1ccc2c(c1)CN(Cc1csc(C(C)=O)c1)CC2 | 14.3 | x | -4.2
COc1cc(C(=O)C=Cc2cc(OC)c(O)c([N+](=O)[O-])c2)ccc1O | -7.8 | x | -7.2
NC(=O)c1ncn(C2O[C@H](CO)[C@@H](O)[C@H]2O)c1N (stereo partly specified) | 5.5 | x | -7.9
CCc1cc2c(=O)n(Cc3ccco3)c(SCC(=O)c3cccs3)nc2s1 | 1.3 | -1.7 | -4.9
C=CCN(C)C(=O)c1cncn1-c1ccc(-c2cc(C(F)(F)F)cc(C(F)(F)F)c2)cc1 | 10.8 | -1.9 | -1.0
CCc1cccc2c(C(CC(=O)NCCCN3CCOCC3)c3ccc(OC)c(OC)c3)c[nH]c12 (stereo unspecified) | x | 67.5* | -12.2
